Measurements taken from the supplement of paper PMC11732987, “Enantioselective OTUD7B fragment discovery through chemoproteomics screening and high-throughput optimisation” (Communications Chemistry, 2025).

Experiments:
Experiment in all cases: log2 ratio of Biotin-Ahx-Ub-VS probe labelling (fragment/DMSO); higher = less target engagement (more negative = stronger competition), active = hit call of the paper (q ≤ 0.05, log2 ratio ≤ -1)
Settings in all cases: compound concentration: 200 uM; treatment time: 3 h
USP19 = molecular target: T1, USP19 (UniProt O94966)
T1 sequence (whole entry): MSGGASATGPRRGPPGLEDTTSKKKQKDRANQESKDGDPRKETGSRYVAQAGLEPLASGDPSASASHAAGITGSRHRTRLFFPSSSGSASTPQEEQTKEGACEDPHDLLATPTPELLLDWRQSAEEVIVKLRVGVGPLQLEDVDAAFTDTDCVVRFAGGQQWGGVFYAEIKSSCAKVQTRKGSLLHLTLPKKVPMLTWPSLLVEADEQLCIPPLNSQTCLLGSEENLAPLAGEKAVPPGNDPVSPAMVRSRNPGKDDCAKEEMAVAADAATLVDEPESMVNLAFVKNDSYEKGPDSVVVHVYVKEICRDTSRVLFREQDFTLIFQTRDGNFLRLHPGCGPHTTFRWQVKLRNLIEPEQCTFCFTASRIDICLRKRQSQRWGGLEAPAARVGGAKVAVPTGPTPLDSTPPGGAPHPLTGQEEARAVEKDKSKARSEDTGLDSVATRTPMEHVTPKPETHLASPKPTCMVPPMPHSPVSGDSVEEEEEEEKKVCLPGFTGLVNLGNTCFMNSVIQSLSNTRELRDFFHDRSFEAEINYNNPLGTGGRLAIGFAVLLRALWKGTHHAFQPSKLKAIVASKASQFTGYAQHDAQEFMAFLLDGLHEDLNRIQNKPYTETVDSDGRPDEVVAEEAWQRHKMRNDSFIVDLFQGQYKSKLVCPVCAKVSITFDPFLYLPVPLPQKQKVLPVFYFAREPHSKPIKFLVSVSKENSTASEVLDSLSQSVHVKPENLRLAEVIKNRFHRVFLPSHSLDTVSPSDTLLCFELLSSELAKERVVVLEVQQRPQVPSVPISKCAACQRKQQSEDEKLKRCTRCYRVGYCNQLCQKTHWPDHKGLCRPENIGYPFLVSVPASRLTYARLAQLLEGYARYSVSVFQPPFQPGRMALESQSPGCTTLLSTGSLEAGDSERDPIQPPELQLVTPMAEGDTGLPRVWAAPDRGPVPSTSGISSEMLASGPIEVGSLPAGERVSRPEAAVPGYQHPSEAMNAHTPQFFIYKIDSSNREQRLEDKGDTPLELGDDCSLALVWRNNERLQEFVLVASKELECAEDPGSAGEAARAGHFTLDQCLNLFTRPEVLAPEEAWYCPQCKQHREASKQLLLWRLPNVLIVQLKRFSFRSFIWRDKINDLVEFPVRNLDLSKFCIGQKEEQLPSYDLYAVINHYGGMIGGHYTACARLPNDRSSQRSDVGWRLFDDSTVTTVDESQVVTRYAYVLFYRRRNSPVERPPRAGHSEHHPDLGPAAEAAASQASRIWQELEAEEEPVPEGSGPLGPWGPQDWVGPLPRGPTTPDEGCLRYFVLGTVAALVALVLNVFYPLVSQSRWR
Procedure, shortened: (§1)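 HEK293T lysate in Tris/CHAPS/IGEPAL buffer with protease inhibitors (495 µg per sample) was given fragment at 200 µM or vehicle for 3 h, in triplicate. It then received Biotin-Ahx-Ub-VS at 0.5 µM final for 1 h. Labelled DUBs were NeutrAvidin-enriched, digested with LysC and trypsin, and run by diaPASEF LC-MS/MS. Values are average log2 fragment/vehicle ratios by unpaired t-test on global-median-normalised Spectronaut quantities of proteins with ≥2 unique peptides.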

USP22 = molecular target: T2, USP22 (UniProt Q9UPT9)
T2 sequence (whole entry): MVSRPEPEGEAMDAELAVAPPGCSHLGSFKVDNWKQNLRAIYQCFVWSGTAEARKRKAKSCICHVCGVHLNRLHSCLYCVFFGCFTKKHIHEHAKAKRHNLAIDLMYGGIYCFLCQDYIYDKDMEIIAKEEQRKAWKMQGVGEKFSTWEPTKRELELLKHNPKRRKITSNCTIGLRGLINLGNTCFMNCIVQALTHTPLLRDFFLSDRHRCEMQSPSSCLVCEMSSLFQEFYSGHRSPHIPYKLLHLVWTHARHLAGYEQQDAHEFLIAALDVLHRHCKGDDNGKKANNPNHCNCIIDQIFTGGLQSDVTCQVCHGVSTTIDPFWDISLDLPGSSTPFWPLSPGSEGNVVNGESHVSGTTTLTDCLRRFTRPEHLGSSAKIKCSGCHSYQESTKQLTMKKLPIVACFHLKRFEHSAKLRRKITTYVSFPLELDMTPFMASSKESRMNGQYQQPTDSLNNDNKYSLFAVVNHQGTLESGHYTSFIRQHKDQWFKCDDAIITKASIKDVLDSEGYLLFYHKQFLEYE
Procedure, shortened: as §1

USP24 = USP24 (UniProt Q9UPU5)
Procedure, shortened: as §1

USP25 = molecular target: T3, USP25 (UniProt Q9UHP3)
T3 sequence (whole entry): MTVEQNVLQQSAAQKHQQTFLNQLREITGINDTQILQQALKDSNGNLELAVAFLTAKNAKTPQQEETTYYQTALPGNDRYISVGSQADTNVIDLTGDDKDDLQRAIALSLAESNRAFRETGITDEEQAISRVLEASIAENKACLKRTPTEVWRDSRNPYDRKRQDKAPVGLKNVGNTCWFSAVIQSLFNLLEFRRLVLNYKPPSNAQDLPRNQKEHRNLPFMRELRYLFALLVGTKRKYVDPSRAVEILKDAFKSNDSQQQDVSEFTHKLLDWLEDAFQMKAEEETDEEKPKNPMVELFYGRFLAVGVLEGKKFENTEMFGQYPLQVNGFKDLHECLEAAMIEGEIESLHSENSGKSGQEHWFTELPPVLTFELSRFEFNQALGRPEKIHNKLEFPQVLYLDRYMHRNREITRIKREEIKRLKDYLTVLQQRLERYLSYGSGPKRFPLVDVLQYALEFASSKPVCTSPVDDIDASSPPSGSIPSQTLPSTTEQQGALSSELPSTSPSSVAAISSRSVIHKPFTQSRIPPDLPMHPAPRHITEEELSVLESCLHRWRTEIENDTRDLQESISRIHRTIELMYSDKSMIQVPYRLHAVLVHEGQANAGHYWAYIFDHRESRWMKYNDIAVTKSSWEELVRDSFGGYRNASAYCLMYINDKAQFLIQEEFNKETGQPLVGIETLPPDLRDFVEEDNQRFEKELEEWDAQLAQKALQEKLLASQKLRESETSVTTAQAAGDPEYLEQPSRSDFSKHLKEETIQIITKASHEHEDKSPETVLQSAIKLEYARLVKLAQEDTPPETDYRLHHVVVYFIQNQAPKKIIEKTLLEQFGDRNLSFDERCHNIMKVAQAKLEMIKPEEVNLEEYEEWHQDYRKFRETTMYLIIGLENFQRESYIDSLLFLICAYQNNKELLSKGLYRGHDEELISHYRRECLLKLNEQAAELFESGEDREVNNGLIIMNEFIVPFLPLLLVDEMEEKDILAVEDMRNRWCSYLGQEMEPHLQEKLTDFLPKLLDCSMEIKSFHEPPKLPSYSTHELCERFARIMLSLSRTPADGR
Procedure, shortened: as §1

USP28 = molecular target: T4, USP28 (UniProt Q96RU2)
T4 sequence (whole entry): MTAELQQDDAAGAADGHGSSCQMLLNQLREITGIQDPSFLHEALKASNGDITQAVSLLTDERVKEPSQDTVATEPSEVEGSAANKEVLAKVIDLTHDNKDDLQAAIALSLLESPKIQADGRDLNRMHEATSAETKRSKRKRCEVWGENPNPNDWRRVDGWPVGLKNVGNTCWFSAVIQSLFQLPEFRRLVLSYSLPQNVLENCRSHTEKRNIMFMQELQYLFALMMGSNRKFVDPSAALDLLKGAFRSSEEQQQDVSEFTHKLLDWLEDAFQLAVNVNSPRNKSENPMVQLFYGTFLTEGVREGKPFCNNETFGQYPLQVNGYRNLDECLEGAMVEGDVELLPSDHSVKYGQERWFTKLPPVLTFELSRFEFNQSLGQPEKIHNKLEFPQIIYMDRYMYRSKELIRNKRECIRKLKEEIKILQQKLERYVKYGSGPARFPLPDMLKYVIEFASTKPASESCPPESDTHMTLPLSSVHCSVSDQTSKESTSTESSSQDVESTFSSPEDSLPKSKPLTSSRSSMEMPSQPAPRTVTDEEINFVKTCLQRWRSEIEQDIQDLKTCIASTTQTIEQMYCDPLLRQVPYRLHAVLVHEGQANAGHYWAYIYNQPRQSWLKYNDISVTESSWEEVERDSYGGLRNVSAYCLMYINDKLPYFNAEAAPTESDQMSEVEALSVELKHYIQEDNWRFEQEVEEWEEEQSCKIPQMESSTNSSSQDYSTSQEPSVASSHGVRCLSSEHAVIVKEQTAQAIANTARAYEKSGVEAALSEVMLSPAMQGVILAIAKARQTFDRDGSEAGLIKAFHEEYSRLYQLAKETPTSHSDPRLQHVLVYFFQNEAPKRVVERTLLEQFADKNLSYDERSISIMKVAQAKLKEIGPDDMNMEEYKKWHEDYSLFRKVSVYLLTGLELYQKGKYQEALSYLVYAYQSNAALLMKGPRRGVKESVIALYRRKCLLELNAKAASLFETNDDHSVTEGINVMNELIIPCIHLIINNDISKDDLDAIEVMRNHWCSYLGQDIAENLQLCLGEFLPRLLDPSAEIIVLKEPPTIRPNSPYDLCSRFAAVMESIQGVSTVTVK
Procedure, shortened: as §1

Measured: log2 ratio of Biotin-Ahx-Ub-VS probe labelling

USP24, sequence (Q9UPU5 whole entry): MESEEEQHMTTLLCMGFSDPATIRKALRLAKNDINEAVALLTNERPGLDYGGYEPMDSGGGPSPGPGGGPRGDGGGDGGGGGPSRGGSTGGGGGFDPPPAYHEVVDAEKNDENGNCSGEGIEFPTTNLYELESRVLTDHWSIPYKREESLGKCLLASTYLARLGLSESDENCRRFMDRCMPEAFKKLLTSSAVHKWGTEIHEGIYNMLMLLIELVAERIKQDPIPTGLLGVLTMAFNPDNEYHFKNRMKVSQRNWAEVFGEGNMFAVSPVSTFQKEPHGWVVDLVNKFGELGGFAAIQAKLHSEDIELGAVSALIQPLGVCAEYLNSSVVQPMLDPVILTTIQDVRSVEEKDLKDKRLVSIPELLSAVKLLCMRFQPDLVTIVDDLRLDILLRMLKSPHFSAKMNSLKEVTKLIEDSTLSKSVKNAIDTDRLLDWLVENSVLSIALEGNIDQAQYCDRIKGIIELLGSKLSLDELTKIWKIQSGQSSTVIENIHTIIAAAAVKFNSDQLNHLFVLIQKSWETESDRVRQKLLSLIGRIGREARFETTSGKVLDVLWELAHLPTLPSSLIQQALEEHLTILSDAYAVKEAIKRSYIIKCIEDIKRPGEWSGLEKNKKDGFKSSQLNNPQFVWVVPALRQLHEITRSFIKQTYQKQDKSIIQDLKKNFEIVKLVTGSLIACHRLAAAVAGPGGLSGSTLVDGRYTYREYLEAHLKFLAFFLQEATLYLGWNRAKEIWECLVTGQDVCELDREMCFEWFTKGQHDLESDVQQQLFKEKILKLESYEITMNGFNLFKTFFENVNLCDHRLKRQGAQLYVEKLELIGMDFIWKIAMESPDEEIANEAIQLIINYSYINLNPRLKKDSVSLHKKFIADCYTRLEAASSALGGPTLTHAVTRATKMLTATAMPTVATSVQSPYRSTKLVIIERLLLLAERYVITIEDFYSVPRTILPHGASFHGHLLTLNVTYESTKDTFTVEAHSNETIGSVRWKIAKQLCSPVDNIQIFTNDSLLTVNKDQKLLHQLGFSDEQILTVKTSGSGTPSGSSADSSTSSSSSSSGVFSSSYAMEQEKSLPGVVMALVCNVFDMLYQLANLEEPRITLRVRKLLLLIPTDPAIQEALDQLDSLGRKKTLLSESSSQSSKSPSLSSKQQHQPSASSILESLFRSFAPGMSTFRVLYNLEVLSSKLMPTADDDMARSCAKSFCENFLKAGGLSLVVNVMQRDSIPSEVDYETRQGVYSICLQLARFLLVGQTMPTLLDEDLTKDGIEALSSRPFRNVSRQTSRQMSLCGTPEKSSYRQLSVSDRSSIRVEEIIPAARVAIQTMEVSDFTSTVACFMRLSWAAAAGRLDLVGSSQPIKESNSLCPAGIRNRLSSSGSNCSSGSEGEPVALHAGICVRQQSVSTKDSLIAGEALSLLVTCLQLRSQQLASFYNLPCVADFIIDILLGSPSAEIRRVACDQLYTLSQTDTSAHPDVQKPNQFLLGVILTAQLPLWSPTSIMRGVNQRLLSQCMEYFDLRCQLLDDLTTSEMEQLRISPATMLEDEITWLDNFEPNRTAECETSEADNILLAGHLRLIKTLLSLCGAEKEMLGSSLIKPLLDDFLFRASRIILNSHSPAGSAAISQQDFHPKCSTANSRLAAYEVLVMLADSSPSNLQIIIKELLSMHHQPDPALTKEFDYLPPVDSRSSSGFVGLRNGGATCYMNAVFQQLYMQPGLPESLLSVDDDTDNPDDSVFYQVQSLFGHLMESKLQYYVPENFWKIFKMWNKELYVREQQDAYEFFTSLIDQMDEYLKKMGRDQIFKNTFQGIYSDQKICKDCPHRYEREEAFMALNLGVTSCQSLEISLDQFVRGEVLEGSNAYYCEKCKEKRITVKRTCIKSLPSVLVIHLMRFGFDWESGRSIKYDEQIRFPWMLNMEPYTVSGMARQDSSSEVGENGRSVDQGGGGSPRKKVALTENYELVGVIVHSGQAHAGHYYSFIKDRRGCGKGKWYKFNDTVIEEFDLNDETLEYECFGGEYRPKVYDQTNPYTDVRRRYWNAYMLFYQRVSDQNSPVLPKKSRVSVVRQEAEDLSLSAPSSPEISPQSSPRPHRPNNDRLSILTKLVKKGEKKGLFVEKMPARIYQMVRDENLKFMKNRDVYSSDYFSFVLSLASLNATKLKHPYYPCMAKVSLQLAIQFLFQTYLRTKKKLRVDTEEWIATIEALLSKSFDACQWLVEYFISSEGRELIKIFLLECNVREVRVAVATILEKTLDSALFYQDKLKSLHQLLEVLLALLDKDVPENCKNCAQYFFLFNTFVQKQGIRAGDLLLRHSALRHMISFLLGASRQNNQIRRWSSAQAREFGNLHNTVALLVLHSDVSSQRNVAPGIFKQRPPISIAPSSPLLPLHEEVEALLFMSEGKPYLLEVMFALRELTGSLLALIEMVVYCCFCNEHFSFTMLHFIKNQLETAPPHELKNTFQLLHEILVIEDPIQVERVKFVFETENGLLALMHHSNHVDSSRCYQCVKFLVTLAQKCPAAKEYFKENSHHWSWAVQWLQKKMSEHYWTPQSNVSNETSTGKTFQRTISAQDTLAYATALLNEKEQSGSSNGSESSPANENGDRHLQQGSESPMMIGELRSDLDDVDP

CS(=O)(=O)c1ccc(CNC(=O)CCl)cc1
inactive: USP19 -0.123 | USP22 -0.163 | USP24 -0.159 | USP25 -0.385 | USP28 -0.583
